Bioassay records as filed in PubChem.
tim10-1 inh: growth inhibitors of tim10-1 mutant yeast, primary screen, luminescence, uHTS | inhibition, % at 20 µM | S. cerevisiae tim10-1 ts strain growth, BacTiter-Glo, 24 h | 2.2% of 330,000 active;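 active = inhibition of at least 40%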;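 also: mutant grown at 25 °C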
ATG4B inhibitor: ATG4B protease inhibitors, primary screen, biochemical, fluorescence, uHTS | Cysteine protease ATG4B (Homo sapiens), Q9Y4P1 | ATG4B cleavage of LC3-PLA2, NBD-HPC fluorescence, 1 h | inhibition, % at 8.33 µM | 0.51% of 340,000 active | AID 504462, 2011; in the data active = inhibition above about 40%
Target sequence (Q9Y4P1 whole entry, looked up): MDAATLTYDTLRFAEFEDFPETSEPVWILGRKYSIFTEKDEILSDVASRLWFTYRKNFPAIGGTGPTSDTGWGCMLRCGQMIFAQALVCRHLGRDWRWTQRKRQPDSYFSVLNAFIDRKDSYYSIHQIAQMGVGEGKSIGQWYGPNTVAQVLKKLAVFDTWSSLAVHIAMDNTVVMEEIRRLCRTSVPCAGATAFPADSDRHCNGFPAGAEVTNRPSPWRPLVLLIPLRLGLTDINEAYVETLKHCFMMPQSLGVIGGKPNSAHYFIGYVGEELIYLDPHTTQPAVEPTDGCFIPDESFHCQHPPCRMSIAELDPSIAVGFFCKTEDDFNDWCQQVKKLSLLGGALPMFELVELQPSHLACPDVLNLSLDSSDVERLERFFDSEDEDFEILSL
tim23-1 inh: growth inhibitors of tim23-1 mutant yeast, primary screen, luminescence, uHTS. inhibition, % at 20 µM. S. cerevisiae tim23-1 growth, BacTiter-Glo luminescence, 24 h. 1.3% of 330,000 active. AID 463212, 2010;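 active = growth inhibition of the mutant yeast at or above 50%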;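 also: temperature-sensitive mutant grown at 25 °C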
SKKanGAS inh: S. pyogenes SKKanGAS growth inhibitors in kanamycin, primary screen, streptokinase expression inhibitor project, SKKanGAS strain, BacTiter-Glo luminescence | 1.3% of 300,000 active | 6 h | inhibition, % at 7.5 µM | AID 1662, 2009;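 active = mean replicate score, as percent of positive control median, at least 50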;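 also: strain carries kanamycin resistance gene driven by streptokinase promoter and grows in 40 µg/ml kanamycin; loss of luminescence reflects streptokinase promoter inhibition or plain growth inhibition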
TIM10 inh: growth inhibitors of isogenic TIM10 control yeast, primary screen, counter-screen for tim10-1 yeast inhibitor project, luminescence, uHTS; inhibition, % at 10 µM; 1.4% of 330,000 active; S. cerevisiae TIM10 strain growth, BacTiter-Glo luminescence, 24 h;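 active = inhibition of 40% or more at the single tested concentration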;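 also: wild-type TIM10 isogenic control strain grown at permissive 25 °C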
PfHsp90 set2: growth inhibition of PfHsp90-expressing yeast, primary screen, antimalarial PfHsp90 inhibitor project, S. cerevisiae, BacTiter-Glo luminescence, single point, set 2; 0.32% of 310,000 active; inhibition, % at 9.4 µM; AID 504621, 2011; BacTiter-Glo ATP, 48 h; yeast lacking PDR1 and PDR3 efflux regulators;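 active = every replicate shows inhibition above about 80%, whatever the replicate mean, limit read from the data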
tim10-1 conf: growth inhibitors of tim10-1 mutant yeast, confirmation, single concentration, luminescence, S. cerevisiae; shares compounds with tim10-1 inh; S. cerevisiae tim10-1 ts strain growth, BacTiter-Glo, 24 h; inhibition, % at 20 µM; 56% of 7,400 active; AID 463213, 2010;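 active = inhibition of yeast growth at or above a set limit in either of two repeat tests at 20 µM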;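 also: tim10-1 mutant grown at permissive 25 °C to find synthetic lethal compounds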
TIM10 conf: growth inhibitors of wild-type TIM10 yeast, confirmation, counter-screen for tim10-1 synthetic lethality project, single concentration, luminescence, S. cerevisiae; 63% of 4,600 active; inhibition, % at 10 µM; AID 463215, 2010; S. cerevisiae tim10 strain growth, BacTiter-Glo luminescence, 24 h; shares compounds with TIM10 inh;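 active = inhibition of yeast growth at or above a set limit in either of two replicates at 10 µM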; also: this counterscreen used the strain with wild-type TIM10
tim23-1 conf: tim23-1 mutant yeast growth inhibitors, confirmation, luminescence, single concentration; shares compounds with tim23-1 inh; 83% of 4,400 active; inhibition, % at 20 µM; S. cerevisiae tim23-1 growth, BacTiter-Glo luminescence, 24 h;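 active = inhibition above about 39% in either of two replicate wells at 20 µM, limit read from the data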;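 also: temperature-sensitive tim23-1 mutant grown at 25 °C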
ATG4B confirm: ATG4B protease inhibitors, retest, confirmation, biochemical, fluorescence, single concentration; shares compounds with ATG4B inhibitor; ATG4B protease fluorescent substrate cleavage assay; 92% of 320 active; inhibition, % at 8.33 µM; in the data active = inhibition above about 39%
PLA2 counter: PLA2 enzyme inhibition, counter-screen for ATG4B inhibitor project, biochemical, single concentration, uHTS hits; shares compounds with ATG4B inhibitor; purified PLA2, NBD-C6-HPC fluorescence, 45 min; inhibition, % at 8.33 µM; 66% of 1,600 active; in the data active = inhibition above about 50%
Numbers stand for hits; . = inactive; / = no result shown. Hits are enriched below; roughly 4.7% of the tested compounds scored in any of these assays.

SMILES	tim10-1 inh	ATG4B inhibitor	tim23-1 inh	SKKanGAS inh	TIM10 inh	PfHsp90 set2	tim10-1 conf	PLA2 counter	others
CCc1nc(SCc2cccnc2)c2c(=O)n(C)c(=O)n(C)c2n1	.	.	.	.	.	.	/	/
O=C(Nc1nc2c(s1)CCc1ccccc1-2)c1ccco1	55	.	58	.	41	.	49	/	TIM10 conf=47;tim23-1 conf=61
Cc1ccc(NC2=C/C(=N\S(=O)(=O)c3cccs3)c3ccccc3C2=O)c(C)c1	73.7	56.3	.	100.4	59.8	.	49.0	60.5	TIM10 conf=.
O=C(c1cc(COc2ccc(F)cc2Cl)on1)N1CCCCCCC1	41	.	51	.	.	.	.	/	tim23-1 conf=42
Nc1ccc2c(c1)C(=O)C(=O)c1ccccc1-2	92.2	78.1	73.2	86.2	93.8	.	91.9	.	TIM10 conf=98.8;tim23-1 conf=68.8;ATG4B confirm=.
Cc1ccc(C(=O)N/N=C\c2ccc([N+](=O)[O-])s2)cn1	49	.	56	.	40	.	42	/	TIM10 conf=.;tim23-1 conf=58
Fc1cccc(NC(=S)NCc2ccccc2Cl)c1	49.6	40.3	.	.	.	.	43.5	.
COc1cc(NC(=S)Nc2cccc(Cl)c2Cl)c(OC)cc1Cl	42.2	40.0	.	.	.	.	.	60.0
CCCCNS(=O)(=O)c1ccc(OC)c2ncccc12	.	.	.	.	.	/	/	/
Cc1cccc(N2CCN(C(=S)NCc3ccco3)CC2)c1C	55.1	45.9	53.0	.	.	.	47.7	.	tim23-1 conf=43.0
Cc1ccc(-c2cc(-c3ccccc3C)[nH]n2)c(O)c1	48.5	57.2	74.3	/	49.3	.	58.4	74.3	TIM10 conf=57.2;tim23-1 conf=54.2
COc1ccc(-c2cc(C(=O)N(C)Cc3cccc(OC)c3OC)c3ccccc3n2)cc1OC	53.1	.	69.9	.	50.1	.	64.2	/	TIM10 conf=50.4;tim23-1 conf=93.8
CC(C)(C)OC(=O)N1CCC[C@H]1c1nnc(SCc2ccccc2Cl)o1	.	.	.	.	.	.	/	/
CCCCOC(=O)c1ccc(NC(=O)c2nn(C)cc2Br)cc1	52	.	55	.	48	/	50	/	TIM10 conf=41;tim23-1 conf=67
CCN(CC)C(=O)c1ccc(/C=C/c2c[nH]c3ccccc23)[n+](C)c1	.	.	.	.	.	.	/	/
CCC1CCc2c(sc(N)c2C(N)=O)C1 (stereo not given)	.	.	.	.	.	.	/	/
CCn1c(O)c(N=NC(=O)CNc2cccc(C)c2)c2ccccc21	.	.	.	.	.	.	/	/
O=C(O)CN1C(=O)/C(=C\c2cn(-c3ccccc3)nc2-c2ccccc2)SC1=S	.	.	.	.	.	.	/	/
O=C(Nc1ccc(N2CCOCC2)cc1N1CCOCC1)c1ccccc1	.	.	.	/	.	.	/	/
Cc1cc(C)c(S(=O)(=O)/N=C2\C=C(NS(=O)(=O)c3ccccc3)C(=O)c3ccccc32)c(C)c1	.	.	.	.	.	.	/	/
Cc1ccccc1/C(N)=N/OC(=O)N1c2ccccc2Sc2ccccc21	72.4	54.1	.	.	73.7	.	69.3	60.4	TIM10 conf=81.3
